Compound activity as filed in PubChem.
Only some compounds are listed: those with a hit (about 15% of all), similar ones and a draw of the others.
12-LOX inh: blocks human arachidonate 12S-lipoxygenase; P18054; purified 12hLO, xylenol orange hydroperoxide absorbance; AID 1671190; 1.1% of 580,000 active; Potency, µM (highest dose often 108 µM), inactives show at the highest dose activity change, negative = inhibition, actives largely listed as inhibitors
Target sequence (P18054 whole entry, looked up): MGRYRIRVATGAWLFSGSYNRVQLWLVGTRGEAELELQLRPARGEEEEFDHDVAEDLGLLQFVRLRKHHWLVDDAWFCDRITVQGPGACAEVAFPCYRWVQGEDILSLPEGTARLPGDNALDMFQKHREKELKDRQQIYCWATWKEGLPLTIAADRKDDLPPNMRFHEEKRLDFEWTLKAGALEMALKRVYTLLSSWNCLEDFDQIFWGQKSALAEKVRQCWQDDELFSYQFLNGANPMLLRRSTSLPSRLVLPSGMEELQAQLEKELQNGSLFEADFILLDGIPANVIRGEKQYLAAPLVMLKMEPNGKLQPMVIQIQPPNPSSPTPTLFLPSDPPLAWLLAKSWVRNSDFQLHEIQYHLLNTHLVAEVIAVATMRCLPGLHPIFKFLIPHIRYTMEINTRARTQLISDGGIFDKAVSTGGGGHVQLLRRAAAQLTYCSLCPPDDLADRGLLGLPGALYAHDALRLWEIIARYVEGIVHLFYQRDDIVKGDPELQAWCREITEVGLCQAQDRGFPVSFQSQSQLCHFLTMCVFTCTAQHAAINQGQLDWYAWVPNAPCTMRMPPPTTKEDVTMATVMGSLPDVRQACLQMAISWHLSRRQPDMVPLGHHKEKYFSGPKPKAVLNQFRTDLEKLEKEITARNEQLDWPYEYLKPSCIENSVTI
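Hydroperoxide product was detected by ferrous iron/xylenol orange as the 573 to 405 nm absorbance ratio. Arachidonic acid at 40 uM (final) was turned over for 30 min at room temperature by 150 nM human 12hLO, pH 7.0 Hepes buffer, after 15 min compound preincubation.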
TDP1 cell noCPT: qHTS for Inhibitors of human tyrosyl-DNA phosphodiesterase 1 (TDP1): qHTS in cells in absence of CPT | AID 686978, 2013 | DT40 Tdp1-/- hTDP1 cells, no CPT, ATP luminescence, 48 h | 15% of 420,000 active | Potency, µM (top dose mostly 46.2 µM), for inactives: top-dose activity change, negative = growth inhibition, actives largely listed as inhibitors; further: nearly all actives have a fitted effect of over 55% in size
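A cellular qHTS used chicken DT40 cells lacking endogenous Tdp1 but carrying stably transfected human TDP1. Compounds were applied without camptothecin, and cell growth kinetics were judged by ATP-dependent luminescence after ≥48 hr.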
Gal4-VP16 FLuc: Gal4-VP16 reporter inhibition counter-screen; AID 2546; Drosophila S2 Gal4-VP16 UAS-luciferase, luminescence, 20 h; Potency, µM (highest dose often 53.6 µM), for the others: at the top dose activity, negative = inhibition, most hits filed as inhibitors; 3.5% of 310,000 active;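 further: Gal4-VP16 expression switched on by copper sulfate through the metallothionein promoter; nearly all actives have a fitted effect of over 50% in size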
ELG1 DNA repair: inhibitors of ELG1-dependent DNA repair in HEK293T cells. HEK293T ELG1-luciferase reporter, luminescence, 16 h; DNA damage induced by 5-fluorouridine. Potency, µM (series often up to 46.1 µM), for inactives: at the highest dose activity change, negative = inhibition, usual class: inhibitors. 2.3% of 330,000 active; further: nearly all actives have a fitted effect of over 55% in size
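5-Fluorouridine DNA damage + compound/DMSO, 2,000 cells/well, 16 h, 37 °C/5% CO2. ONE-Glo, 30 min RT, luminescence. Readout = decrease in reporter signal.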
DT40 TDP1 CPT: DT40-hTDP1 cell growth loss with CPT. chicken DT40 Tdp1-/-;hTDP1 cells + 20 nM CPT, ATP luminescence, 48 h. Potency, µM (highest dose often 46.2 µM), for inactives: at the highest dose activity change, negative = growth inhibition, actives largely listed as inhibitors. 12% of 420,000 active; further: nearly all actives have a fitted effect of over 55% in size
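Chicken DT40 Tdp1-/- cells complemented with human TDP1, 400 cells/well, exposed to compounds plus 20 nM camptothecin for at least 48 h at 37 C; viability read as ATP content by CellTiter-Glo luminescence.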
RORg inh: inhibitors of mouse ROR gamma transcriptional activity | Drosophila S2 Gal4-RORgamma UAS-luciferase reporter, 20 h | Potency, µM (top dose mostly 53.6 µM), for the others: top-dose activity change, negative = inhibition, most hits filed as inhibitors | 5.4% of 310,000 active; further: nearly all actives have a fitted effect of over 60% in size
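Luciferase reporter read in Schneider cells carrying Gal4-RORγ (mouse) and UAS-Photinus luciferase; cells given compound 1 h before 700 uM copper sulfate induction, then incubated 20 h at ambient temperature.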
Starred values were filed as active, the others as inactive; ? = inconclusive; · = no result shown; [ ] = another dose, or the depositor's remark. The call rests on the fitted dose curve; in most records, active means well fitted curve in the direction sought with a large enough effect; inconclusive means small, poorly fitted or top-dose-only effect, or another doubt; inactive means no such curve, though single readings can be large; an effect the other way counts as inactive or inconclusive. On the % scale 0 is the no-effect control and ±100 the full control effect; potency means the concentration at half of the fitted maximal effect.

SMILES	12-LOX inh	TDP1 cell noCPT	Gal4-VP16 FLuc	ELG1 DNA repair	DT40 TDP1 CPT	RORg inh
CCOC(=O)c1cnc2c(OC)cccc2c1N1CC(C)CC(C)C1 (configuration not stated)	0%	7.3µM*	-23%	?	12µM*	?
CCN(CC)CCNC(=O)c1nc2c3c4c(sc3nc(C)n2n1)CCC4	7%	·	·	·	·	·
CC(=O)Nc1ccc(C2=NN(c3ccccc3)C(c3ccccc3)C2)cc1 (configuration not stated)	-11%	23µM*	-20%	?	?	?
Cc1cccc(-c2nc(C#N)c(N3CCC(C)CC3)o2)c1	-2%	1%	-5%	-3%	-5%	3%
C=CCOc1cccc(NC(=O)CCc2ccccc2)c1	5%	·	·	·	·	·
COc1ccc(C(C)=O)cc1Cn1c(C)c(C(=O)NCc2cccc(Cl)c2)sc1=O	16%	21µM*	·	·	?	·
COCc1nncn1C1CCN(S(=O)(=O)c2ccccc2)CC1	37%	·	·	·	·	·
CN(Cc1ccccc1NS(=O)(=O)c1ccc2ccccc2c1)C1CCCCC1	-14%	21µM*	-4%	-5%	?	-24%
COCCn1c(SC(C)c2nc(C(C)(C)C)no2)nc2sc(C)c(C)c2c1=O (configuration not stated)	-1%	·	·	·	·	·
CCOC(=O)Nc1ccc2c(c1)N(C(=O)OC)c1ccccc1CC2	0%	?	5%	-18%	?	-10%
O=C(CNC(=O)c1ccccc1)N/N=C/c1cc(Br)ccc1O	-15%	7.3µM*	7.1µM*	-29%	7.3µM*	2.5µM*
O=C(Nc1ccccc1Sc1ccccc1)C1CC=CCC1 (configuration not stated)	-3%	·	·	·	·	·
Cc1ccc(C)c(CNC(=O)c2sc3ncnc(N(C)C4CCCCC4)c3c2C)c1	-24%	?	·	·	23µM*	·
COC(=O)N1CCn2c(nnc2-c2ccccc2)C1	28%[176 µM]	·	·	·	·	·
COc1ccc(/C=C/c2ccc3c(c2)C(=O)N2CC[C@H](N)[C@H]2C(=O)N3)cc1	27%[176 µM]	·	·	·	·	·
CCN(C(=O)CSc1ncn[nH]1)C1CCCCC1	-13%	-11%	2%	2%	-18%	5%
Cc1ccc(C)c(NC(=S)NNC(=O)c2ccco2)c1	28%	-16%	-7%	11%	-20%	2.2µM*
COc1cc(-c2cc(NC=O)c3ncc(-c4ccccc4)n3c2)cc(OC)c1OC	1%	?	·	·	?	·
Cc1csc(-c2cnn(-c3ccccc3)c2NC(=O)c2ccc(C(F)(F)F)cc2)n1	-13%	23µM*	3%	-6%	?	-8%
COc1ccccc1NC(=O)c1cc2c(N3CCSCC3)nc(C)cn2n1	-7%	·	·	·	·	·
Cc1ccc(C(=O)NC(=S)Nc2cccnc2Cl)cc1	?	?	?	?	?	5µM*
CC1CCN(C(=O)C(=O)N2CCN(c3nc(-c4ccco4)c4c(c3C#N)CC(C)(C)OC4)CC2)CC1	14µM*	·	·	·	·	·
Cc1ccc(SC[C@H](Cc2ccccc2)N2CCN(CCc3ccccc3)CCC2=O)cc1	-5%	?	-10%	?	?	32%
COc1cc(-c2c(NC(=O)c3cccs3)oc3ccc(Cl)cc3c2=O)cc(OC)c1OC	-28%	·	·	·	·	·
CCN1/C(=C\C(C)=O)Sc2ccc(OC)cc21	·	-26%	-6%	23µM*	?	8%
SMILES	12-LOX inh	TDP1 cell noCPT	Gal4-VP16 FLuc	ELG1 DNA repair	DT40 TDP1 CPT	RORg inh
CC(C)c1c(O)ccc2c1CCC1[C@@](C)(CO)CCC[C@@]21C (some centres not stated)	·	?	-14%	·	?	0%
CCCCc1c(C)nn(-c2nnc3c4ccccc4n(CC)c3n2)c1C	3%	?	4µM*	?	?	1.8µM*
CC1CCCN(c2ccc(C(=O)O)cc2NS(=O)(=O)c2ccc(Br)s2)C1 (configuration not stated)	5.6µM*	·	·	·	·	·
COc1ccc(OC)c(CN2C[C@@H]3C(=O)N(CCCN4CCCC4=O)C(=O)[C@@H]3C2)c1	77%	·	·	·	·	·
CCN(Cc1ccccc1)C(=O)Cn1cnc2c(cnn2C)c1=O	10%	·	·	·	·	·
COc1cc(Nc2ccccn2)cc(C(=O)Nc2cccc(C(F)(F)F)c2)c1	-48%	?	11%	?	16µM*	28%
CN(C)c1nc(-c2ccncc2)nc2c1CCN(C(=O)c1ccn[nH]1)C2	37%	·	·	·	·	·
COc1ccc(S(=O)(=O)NCCc2sc(-c3ccccc3)nc2C)cc1F	-10%	·	·	·	·	·
Cc1oc2cc3oc(=O)c(CCC(=O)NC4CC4)c(C)c3cc2c1C	1%	9.2µM*	-12%	8%	5.8µM*	57%
CCC1CSC(Nc2ccccc2C)=N1 (configuration not stated)	5%	·	·	·	·	·
COCC1CCCN(Cc2ccc3c(c2)CN(C(=O)c2cc(-c4ccccc4)n[nH]2)CCO3)C1 (configuration not stated)	24%	?	·	·	?	·
CCOc1ccc(-c2cc(C(=O)Nc3ccc(C)c(NS(C)(=O)=O)c3)[nH]n2)c(C)c1	-70%	?	·	·	18µM*	·
Cc1ccccc1C(=O)N1CCN(c2ccc(NC(=O)c3ccc(OC(C)C)cc3)cc2)CC1	-6%	·	·	·	·	·
COc1cc(C(=O)Nc2sc3c(c2C(=O)O)CCC(C)C3)cc(OC)c1OC (configuration not stated)	0%	-12%	-12%	2.9µM*	-27%	-18%
Clc1cc(Cn2nnc(-c3ccccc3)n2)cc2c1OCCCO2	-27%	·	·	·	·	·
